# Measurements from the supplement of paper PMC6853941.
# Test system: MCF10A
# Experiment: perturbation Mahalanobis distance of morphological profile vs DMSO controls (Mahalanobis distance (SD units)); higher = stronger morphological change, active = 7 or more
# Settings: screen batch: Batch1_Mahalanobis_Distance; 72 h
# Description: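 MCF10A cells were seeded onto drugs dispensed acoustically into 384-well plates, using one dose per drug chosen from its human peak plasma concentration, and incubated for 72 h at 37 °C. Cells were stained for DNA, tubulin and mitochondria and imaged; 78 CellProfiler features were extracted, plate-normalised and compared with DMSO wells.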
row,Compound,perturbation Mahalanobis distance
1,O=C(O)P(=O)(O)O [Foscarnet] (887 µM),3.95 (inactive)
2,COc1ccc2c3c1O[C@H]1C[C@@H](O)C=C[C@@]31CCN(C)C2 [Galantamine] (20 µM),2.14 (inactive)
3,CC1=NS(=O)(=O)c2cc(Cl)ccc2N1 [Diazoxide] (86.7 µM),2.69 (inactive)
4,Nc1nnc(-c2cccc(Cl)c2Cl)c(N)n1 [Lamotrigine] (54.6 µM),2.15 (inactive)
5,Clc1ccc2c(c1)C(N1CCNCC1)=Nc1ccccc1O2 [Amoxapine] (9.6 µM),2.24 (inactive)
6,CCCCNc1cc(C(=O)O)cc(S(N)(=O)=O)c1Oc1ccccc1 [Bumetanide] (1 µM),3.62 (inactive)
7,COc1ccccc1OCC(O)CN1CCN(CC(=O)Nc2c(C)cccc2C)CC1 (stereo unspecified) [Ranolazine] (37.4 µM),2.73 (inactive)
8,NNc1nncc2ccccc12 [Hydralazine] (15.6 µM),4.07 (inactive)
9,CN(C)CC[C@@H](c1ccc(Cl)cc1)c1ccccn1 [Dexchlorpheniramine] (0.15 µM),2.03 (inactive)
10,COCCCOc1cc(C[C@@H](C[C@H](N)[C@@H](O)C[C@H](C(=O)NCC(C)(C)C(N)=O)C(C)C)C(C)C)ccc1OC [Aliskiren] (2.5 µM),2.96 (inactive)
11,O=C(O)[C@H]1OC(Oc2ccc([C@@H]3[C@@H](CC[C@@H](O)c4ccc(F)cc4)C(=O)N3c3ccc(F)cc3)cc2)[C@H](O)[C@@H](O)[C@@H]1O (stereo partly specified) [Ezetimibe Glucuronide] (47 µM),2.38 (inactive)
12,CNS(=O)(=O)Cc1ccc2[nH]cc(CCN(C)C)c2c1 [Sumatriptan] (1 µM),1.95 (inactive)
13,Nc1ccc(C(=O)O)c(O)c1 [4-Aminosalicylic Acid] (130.6 µM),12.9 (active)
14,CCC(c1ccccc1)c1c(O)oc2ccccc2c1=O (stereo unspecified) [Phenprocoumon] (64.2 µM),2.32 (inactive)
15,CC1(C)O[C@@H]2[C@@H](CO[C@@]3(COS(N)(=O)=O)OC(C)(C)O[C@@H]23)O1 [Topiramate] (76.6 µM),2.96 (inactive)
16,C[C@]12C=CC(=O)C=C1CC[C@@H]1[C@@H]2[C@@H](O)C[C@@]2(C)[C@H]1CC[C@]2(O)C(=O)CO [Prednisolone] (13.9 µM),4.8 (inactive)
17,CCOC(=O)C1=C[C@@H](OC(CC)CC)[C@H](NC(C)=O)[C@@H](N)C1 [Oseltamivir] (1 µM),2.31 (inactive)
18,O=C(CCCCCCC(=O)Nc1ccccc1)NO [Vorinostat] (9.8 µM),11 (active)
19,CC(=O)O[C@H]1C[C@@H]2CC[C@@H]3[C@H](CC[C@@]4(C)[C@H]3C[C@H]([N+]3(C)CCCCC3)[C@@H]4OC(C)=O)[C@@]2(C)C[C@@H]1N1CCCCC1 [Vecuronium Bromide] (3.3 µM),3.8 (inactive)
20,CN/C(=C\[N+](=O)[O-])NCCSCc1csc(CN(C)C)n1 [Nizatidine] (7.5 µM),2.51 (inactive)
21,CC(=O)c1ccc(S(=O)(=O)NC(=O)NC2CCCCC2)cc1 [Acetohexamide] (10 µM),3.84 (inactive)

# Same assay, conditions: screen batch: Batch2_Mahalanobis_Distance; 72 h
row,Compound,perturbation Mahalanobis distance
1,O=C(O)P(=O)(O)O [Foscarnet] (887 µM),2.62 (inactive)
2,COc1ccc2c3c1O[C@H]1C[C@@H](O)C=C[C@@]31CCN(C)C2 [Galantamine] (20 µM),2.43 (inactive)
3,Nc1nnc(-c2cccc(Cl)c2Cl)c(N)n1 [Lamotrigine] (54.6 µM),2.9 (inactive)
4,Clc1ccc2c(c1)C(N1CCNCC1)=Nc1ccccc1O2 [Amoxapine] (9.6 µM),3.6 (inactive)
5,CCCCNc1cc(C(=O)O)cc(S(N)(=O)=O)c1Oc1ccccc1 [Bumetanide] (1 µM),2.57 (inactive)
6,COc1ccccc1OCC(O)CN1CCN(CC(=O)Nc2c(C)cccc2C)CC1 (stereo unspecified) [Ranolazine] (37.4 µM),3.08 (inactive)
7,NNc1nncc2ccccc12 [Hydralazine] (15.6 µM),3.91 (inactive)
8,CN(C)CC[C@@H](c1ccc(Cl)cc1)c1ccccn1 [Dexchlorpheniramine] (0.15 µM),2.67 (inactive)
9,COCCCOc1cc(C[C@@H](C[C@H](N)[C@@H](O)C[C@H](C(=O)NCC(C)(C)C(N)=O)C(C)C)C(C)C)ccc1OC [Aliskiren] (2.5 µM),2.64 (inactive)
10,O=C(O)[C@H]1OC(Oc2ccc([C@@H]3[C@@H](CC[C@@H](O)c4ccc(F)cc4)C(=O)N3c3ccc(F)cc3)cc2)[C@H](O)[C@@H](O)[C@@H]1O (stereo partly specified) [Ezetimibe Glucuronide] (47 µM),2.09 (inactive)
11,CNS(=O)(=O)Cc1ccc2[nH]cc(CCN(C)C)c2c1 [Sumatriptan] (1 µM),3.35 (inactive)
12,Nc1ccc(C(=O)O)c(O)c1 [4-Aminosalicylic Acid] (130.6 µM),13.9 (active)
13,CCC(c1ccccc1)c1c(O)oc2ccccc2c1=O (stereo unspecified) [Phenprocoumon] (64.2 µM),3.97 (inactive)
14,CC1(C)O[C@@H]2[C@@H](CO[C@@]3(COS(N)(=O)=O)OC(C)(C)O[C@@H]23)O1 [Topiramate] (76.6 µM),3.08 (inactive)
15,C[C@]12C=CC(=O)C=C1CC[C@@H]1[C@@H]2[C@@H](O)C[C@@]2(C)[C@H]1CC[C@]2(O)C(=O)CO [Prednisolone] (13.9 µM),3.8 (inactive)
16,CCOC(=O)C1=C[C@@H](OC(CC)CC)[C@H](NC(C)=O)[C@@H](N)C1 [Oseltamivir] (1 µM),1.77 (inactive)
17,O=C(CCCCCCC(=O)Nc1ccccc1)NO [Vorinostat] (9.8 µM),18.4 (active)
18,CC(=O)O[C@H]1C[C@@H]2CC[C@@H]3[C@H](CC[C@@]4(C)[C@H]3C[C@H]([N+]3(C)CCCCC3)[C@@H]4OC(C)=O)[C@@]2(C)C[C@@H]1N1CCCCC1 [Vecuronium Bromide] (3.3 µM),2.49 (inactive)
19,CN/C(=C\[N+](=O)[O-])NCCSCc1csc(CN(C)C)n1 [Nizatidine] (7.5 µM),2.13 (inactive)
20,CC(=O)c1ccc(S(=O)(=O)NC(=O)NC2CCCCC2)cc1 [Acetohexamide] (10 µM),4.7 (inactive)
